# GLS inh: inhibitors of human glutaminase (GLS); O94925; GLS enzymatic activity, qHTS titration; Potency, µM (highest dose often 45.5 µM), for the others: at the top dose activity change, negative = inhibition, most hits filed as inhibitors; hit rate 0.21% among 410,000; further: potency means the concentration at half of the fitted maximal effect
#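 hKGA in 45 mM KH2PO4 pH 8.2, 0.02% Tween-20 with pin-transferred compounds; 1 mM L-glutamine (stock) plus glutamate oxidase/HRP/Amplex Red coupling added. Fluorescence read initially and after 30 min at RT.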
# GCN5L2 inh: GCN5L2 (KAT2A) acetyltransferase inhibition | GCN5L2 HAT assay, ThioGlo1 CoA-SH fluorescence | Q92830 | AID 504327 | Potency, µM (doses to about 58.9 µM), inactives show top-dose activity change, negative = inhibition, usual class: inhibitors | hit rate 0.21% among 390,000; further: potency means the concentration at half of the fitted maximal effect
#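 qHTS, 1536-well. 20nM enzyme, pH 7.5 HEPES/EDTA/Tween-20 buffer; 15 min compound preinc., RT. Start: 75uM H3(1-25), 70uM AcCoA, 50uM ThioGlo1. Read Ex340/Em540 at t=0 (autofluorescence flag) and t=20 min.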
# PLK1 PBD inh: PLK1 (human) polo-box domain binding inhibition. P53350. Plk1 PBD binding of FITC phosphopeptide, fluorescence polarization. Potency, µM, for the others: max response, negative = inhibition, hits mostly inhibitors. hit rate 2.8% among 360,000. AID 720504; further: potency means the concentration at half of the fitted maximal effect; series mostly up to about 57 µM; nearly all actives have a fitted effect of over 65% in size
# VDR inhibitor: vitamin D3 receptor (human) inhibition | P11473 | VDR-SRC2-3 peptide fluorescence polarization, 2 h | Potency, µM, for the others: max response, negative = inhibition, usual class: inhibitors | hit rate 0.93% among 400,000; further: potency means the concentration at half of the fitted maximal effect
#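 Two reagent solutions held at 4 deg C in the dark were dispensed, compounds pinned at 23 nl, and the mixture incubated 2 h at room temperature. Read-out: fluorescence polarization of VDR–SRC2-3 peptide binding.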
# PI4K2A block: PI4K2A (human) kinase inhibition. purified PI4K2A, ADP-Glo luminescence, 1 h; hits give low values. Q9BTU6. activity change, negative = inhibition, % at 76.9 µM. AID 1346378. hit rate 0.13% among 420,000; in the data active means activity change below about -50%; inconclusive means mostly about -30% to -49%;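 further: -100% = wells without enzyme as full effect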
#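 PI4K2A activity was measured by ADP-Glo luminescence: enzyme (4 ug/mL stock) and phosphatidylinositol (1.2 mM stock) in Tris pH 7.5/MgCl2/EGTA/Triton X-100 buffer were reacted with ATP (300 microM stock) for one hour at ambient temperature.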
# The depositor's hits bear a star; i = inactive; ? = inconclusive; · = no result shown; [ ] = dose if it differs, or a comment. Hits are enriched below; roughly 3.1% of the tested compounds scored in any of these assays. Unless noted, the call rests on the fitted dose curve; in most records, active means well fitted curve in the direction sought with a large enough effect; inconclusive means small, poorly fitted or top-dose-only effect, or another doubt; inactive means no such curve, though single readings can be large; an effect the other way counts as inactive or inconclusive. Unless noted, on the % scale 0 is the no-effect control and ±100 the full control effect.
SMILES,GLS inh,GCN5L2 inh,PLK1 PBD inh,VDR inhibitor,PI4K2A block
Cc1ccc(N2C(=O)NC(=O)/C(=C\C=C\c3ccco3)C2=O)cc1C,0%,-14%,1.5µM*,?,?
O=C(Nc1ccccc1)N1CCC2(CC1)OCCO2,-4%,-1%,-14%,-5%,-4
O=C1NC(=O)C(=Cc2cn(CCOc3ccc4c(c3)OCO4)c3ccccc23)C(=O)N1,-4%,-7%[0.501 µM],0%,3%,-9
CC(=O)C[C@H](c1ccccc1)c1c(O)c2ccccc2oc1=O,·,-24%,·,12%,·
Cc1ccc(O)cc1,-4%,4%,·,3%,-7
Cc1ccc(/C=C2\C(=O)NC(=O)N(Cc3ccccc3Cl)C2=O)o1,16%,-8%,0.84µM*,105%,-9
O=C(CSc1ccccn1)Nc1cccc2ccccc12,-2%,-13%,21µM*,-13%,-5
C=CCNC(=S)Nc1ccc(OC(=O)Nc2ccc(Cl)c(Cl)c2)cc1,?,-1%,9.5µM*,-3%,-3
c1nc[n]([Sn]([CH]2CCCCC2)([CH]2CCCCC2)[CH]2CCCCC2)n1,·,1%,·,50µM*,·
C[C@]12CC[C@@H]3c4ccc(OC(=O)N(CCCl)CCCl)cc4CC[C@H]3[C@@H]1CC[C@@H]2O,?,13µM*,·,50µM*,-1
O=C(O)c1ccc(-c2ccc3cc(C45CC6CC(CC(C6)C4)C5)c(O)cc3c2)cc1,·,16µM*,·,56µM*,·
O=C(COc1ccc(Cl)cc1)N1CCN(Cc2ccc([N+](=O)[O-])cc2)CC1,1%,-8%,-9%,-7%,3
C[C@]12C/C(=C/O)C(=O)C[C@@H]1CC[C@@H]1[C@@H]2CC[C@@]2(C)[C@H]1CC[C@]2(C)O,-7%,-5%,·,?,0
CN(C)CCNC(=O)c1cccn(Cc2cccc(C(F)(F)F)c2)c1=O,-2%,0%,19µM*,?,1
CCC1CC2CC3c4[nH]c5ccc(OC)cc5c4CCN(C2)C13 (centres undefined),21%[99.4 µM],·,·,·,·
Cc1ccccc1[N+](=O)[O-],2%,-3%,-6%,8%,-3
CC(Nc1cc(C)cc(C)c1)=[N+](C)CCNS(=O)(=O)c1ccc(Cl)cc1,16%,?,-14%,-4%,-15
CCOC(=O)[C@]12Cc3cc(C)ccc3[C@H]1N(Cc1ccccc1)C(=O)c1cc(OC)ccc12,17%,·,?,·,-5
Cc1ccc(N2C(=O)NC(=O)/C(=C\C=C\c3ccco3)C2=O)cc1,12%,-16%,1.9µM*,?,-22
Cc1cccc(N2C(=O)NC(=O)/C(=C\C=C\c3ccco3)C2=O)c1,27%,-6%,?,?,?
CCOc1ccc(C=C2C(=O)NC(=S)NC2=O)cc1OCC,69%,·,8.4µM*,28µM*,-2
N#C/C(=C/c1ccc(O)c(O)c1)C(N)=S,·,?,·,40µM*,-7
CC1(C)OC(c2ccccc2)=C/C(=C/C=C2C(=O)NC(=O)NC2=O)O1,-22%,-4%,27%,-8%,-15
Cc1ccc(N2C(=O)NC(=O)/C(=C/c3ccc(OC(=O)c4cccs4)cc3)C2=O)cc1,-15%,-18%,9.5µM*,?,0
C=C(C)[C@H]1O[C@H]2CC[C@@]3(C)[C@@](O)(CC[C@H]4[C@@H]5OC(C)(C)[C@H]6C[C@@H]7C(=C)Cc8c(Cl)cc9[nH]c(c5c9c8[C@@]76O)[C@@]43C)[C@]23O[C@@H]3[C@H]1O,·,-14%,·,-1%,·
SMILES,GLS inh,GCN5L2 inh,PLK1 PBD inh,VDR inhibitor,PI4K2A block
O=C1C=CC[C@@H]2[C@H]3CCCN4CCC[C@@H](CN12)[C@@H]34,·,·,·,-8%,·
C=CCN1C(=O)NC(=O)/C(=C/c2c(CCN(C)C(=O)c3ccccc3)cc3c(c2OC)OCO3)C1=O,-2%,-2%,24µM*,-21%,?
CC1(C)N(O)C(c2ccc(C(=O)O)cc2)=[N+]([O-])C1(C)C,·,-10%,·,?,·
CCOc1ccc(N2C(=O)/C(=C/c3ccc(C)o3)C(=O)NC2=S)cc1,?,-13%,4.7µM*,?,-18
O=C1NC(=O)N(Cc2ccccc2)C(=O)/C1=C/N1CCCc2ccccc21,7%,-6%,27µM*,?,-26
CC(C)(C)OC(=O)N(CCc1ccccc1)Cc1ccc(OCc2cccc(NC(=O)c3ccccc3)c2)cc1,1%,·,?,2%,1
O=C1NC(=O)C(=Cc2ccc(-c3ccc(Cl)cc3)o2)C(=O)N1,-1%,-7%,0.67µM*,?,-13
COc1cc(CC(C)N)c(OC)cc1Br (centres undefined),4%,·,·,·,i
CN1C(=O)C(=Cc2coc3ccccc3c2=O)C(=O)N(C)C1=O,26%,-4%,19µM*,?,-15
N#Cc1c(/N=C/c2c(O)n(Cc3ccco3)c(=O)[nH]c2=O)sc2c1CCCC2,-1%,?,24µM*,79µM*,-29
CCCCOCN(C(=O)CCl)c1c(CC)cccc1CC,·,-17%,·,?,·
O=C1NC(=O)N(c2ccc3c(c2)OCO3)C(=O)/C1=C/c1ccsc1,16%,4%,7.5µM*,?,-13
CCOC(=O)[C@]12Cc3cc(N(C)C)ccc3[C@H]1N(Cc1ccccc1)C(=O)c1ccccc12,25%,·,-17%,-5%,1
CCOC(=O)Cn1cc(C=C2C(=O)N(C)C(=O)N(C)C2=O)c2ccccc21,0%,-24%,?,-3%,-3
c1ccc(Nc2ccc(Nc3ccccc3)cc2)cc1,21%,1%,-16%,-17%,-3
Cc1ccc(OCCOc2cccc(C=C3C(=O)NC(=O)NC3=O)c2)c(C)c1,-13%,?,5.3µM*,?,?
Cc1ccc(-n2c(C)cc(/C=C3/C(=O)NC(=O)N(C)C3=O)c2C)cc1,-1%,-6%,-14%,17%,-3
C[C@@H]1CC2=CC(=O)CC[C@@H]2[C@H]2CC[C@@]3(C)[C@@H](CC[C@]3(C)O)[C@@H]21,·,·,·,·,2
COP(N)(=O)SC (centres undefined),·,-12%,·,1%,·
COc1ccc2c(c1)c(CCN1CCOCC1)c(C)n2C(=O)c1cccc(Cl)c1Cl,·,?,·,-16%,5
CC1=CC(c2ccccc2)NC(=S)N1 (centres undefined),-5%,-10%,?,79µM*,-7
O=C(COc1ccccc1)N1CCN(CCN2C(=O)c3cccc4cccc(c34)C2=O)CC1,-13%,-2%,17µM*,-12%,3
Oc1c(Cl)cccc1Cc1cc(Cl)cc(Cl)c1O,17%,·,27µM*,-15%,-1
C=CCn1cc(C=C2C(=O)NC(=O)NC2=O)c2ccccc21,9%,2%,8%,7%,-19
c1ccc(N2CC[C@@]3(CCCNC3)C2)cc1,·,-12%,·,50µM*,·

# Screening results: PubChem, National Center for Advancing Translational Sciences (NCATS)
